This passage reports Inhibition results from ChEMBL document CHEMBL1157539, “Thousands of chemical starting points for antimalarial lead identification” (Nature, 2010).

Holding throughout (format): functional
Assay [1] has as its system Plasmodium falciparum. The experiment in a line: GSK_TCMDC: Inhibition of Plasmodium falciparum 3D7 in whole red blood cells, using parasite LDH activity as an index of growth. Test compounds present at 2uM.
For assay [2], the system named is Plasmodium falciparum. In words: GSK_TCMDC: Inhibition of Plasmodium falciparum Dd2 in whole red blood cells, using parasite LDH activity as an index of growth. Test compounds present at 2uM.
The next assay has as its system HepG2. In words: GSK_TCMDC: Percent inhibition of human HepG2 cell line. Test compounds present at 10uM.

In the case of `Cc1nn(-c2ccccc2)c2c1C(c1ccc(C(C)C)cc1)N1C(=N2)N(Cc2ccccc2)c2ccccc21` (stereo not given), the Inhibition (as a rule, the drop in the measured response relative to a control, in per cent) in the assay on Plasmodium falciparum [1] was determined as 95%; in the assay with Plasmodium falciparum [2] it was 37%; in the assay with HepG2 it was 7%.

As for `COc1ccc2nccc([C@@H](O)CN3CCC(NCc4nc5ccccc5[nH]4)CC3)c2c1.O=C(O)C(=O)O`, the Inhibition with Plasmodium falciparum [1] stood at 92%; in the assay with Plasmodium falciparum [2], 2%; with HepG2, 41%.

With `CCN1CCN(c2cc(C)c3cc(NC(=O)c4cccc([N+](=O)[O-])c4)ccc3n2)CC1`, the Inhibition is given as 99% with Plasmodium falciparum [1], 73% in the assay with Plasmodium falciparum [2] and 74% in the assay with HepG2.

On to `N=C(N)CCN(Cc1ccc(Cl)cc1)c1ccc(Cl)cc1`, for which the results for the Inhibition in the assay with Plasmodium falciparum [1], in the assay with Plasmodium falciparum [2] and in the assay with HepG2 were 96%, 92% and 22%, respectively.

`O=C(Nc1cccc(CN2CCCN(Cc3ccc(O)cc3)CC2)c1)c1cccc(C(F)(F)F)c1.O=C(O)C(F)(F)F`: the Inhibition with Plasmodium falciparum [1] was determined as 100%; in the assay on Plasmodium falciparum [2] it was 71%; in the assay with HepG2, 9%.

Consider `CC(=O)N1N=C(c2[nH]c3ccc(Br)cc3c2C)OC1c1ccccc1` (stereo not given), for which the Inhibition is reported as 86% with Plasmodium falciparum [1], 68% with Plasmodium falciparum [2] and 8% in the assay with HepG2.

For the compound `CCOC(=O)C(C)(C)Oc1ccc(CN(Cc2ccc(CC(C)C)cc2)C(=O)Nc2ccc(F)cc2F)c(OC)c1`, the Inhibition is on record as 97% with Plasmodium falciparum [1], 96% with Plasmodium falciparum [2] and 5% with HepG2.

In the case of `CS(=O)(=O)c1ccc(CCNCc2ccc(-c3ccc(CN(C(=O)c4ccc(Cl)nc4)C4CCN(Cc5ccccc5)CC4)cc3)nc2)cc1.O=C(O)C(F)(F)F`, the Inhibition in the assay with Plasmodium falciparum [1] is reported as 93%; with Plasmodium falciparum [2], 70%; with HepG2 it was 24%.

On to `O=C(/C=C/c1ccc(Cl)cc1)NCCCCCN1CCCN(C(=O)Nc2ccc(Cl)c(C(F)(F)F)c2)CC1`, for which the results for the Inhibition in the assay with Plasmodium falciparum [1], in the assay on Plasmodium falciparum [2] and in the assay on HepG2 were 95%, 1% and 54%, respectively.

With `Nc1ccc(-c2ccc(NC(=O)Nc3cc(C(F)(F)F)ccc3F)cc2)cn1`, the Inhibition in the assay with Plasmodium falciparum [1] came to 99%; with Plasmodium falciparum [2] it was 39%; in the assay on HepG2, 0%.
